Data published in PubChem BioAssay (EPA / NIEHS).
Records with an inconclusive call do not appear. Activity calls are given as the source filed them. Rule for the calls: active = hit-call score of the fitted dose curve at least 0.9, where 1 is the maximum; inconclusive = response in the unintended direction; inactive = score below 0.9.

What was measured:
[1] = biological target: Cellular tumor antigen p53 (Homo sapiens) (UniProt P04637); assay: TOX21_p53_BLA_p2_ratio: Tox21 HCT-116 p53 Agonism Beta-lactamase Assay, Ratio, Phase 2 (AID 2283592)
Cellular tumor antigen p53 (Homo sapiens), sequence (P04637 whole entry, looked up): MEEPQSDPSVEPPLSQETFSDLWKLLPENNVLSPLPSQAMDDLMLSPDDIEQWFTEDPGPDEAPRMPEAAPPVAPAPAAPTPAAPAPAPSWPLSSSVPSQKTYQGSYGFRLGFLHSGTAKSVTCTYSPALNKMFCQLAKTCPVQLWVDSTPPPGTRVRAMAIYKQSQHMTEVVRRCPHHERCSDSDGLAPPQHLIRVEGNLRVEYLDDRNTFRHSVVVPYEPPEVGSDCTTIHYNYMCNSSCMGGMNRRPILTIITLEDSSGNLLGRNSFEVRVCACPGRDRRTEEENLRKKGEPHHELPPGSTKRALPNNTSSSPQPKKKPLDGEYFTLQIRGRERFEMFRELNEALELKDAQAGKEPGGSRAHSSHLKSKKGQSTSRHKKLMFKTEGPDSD
Outline: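 DMSO-normalized, positive-direction endpoint derived from the 460 nm/530 nm FRET ratio in HCT116 p53 beta-lactamase reporter cells exposed 16 h at 37C and loaded with CCF4-AM for 2 h.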

[2] = TOX21_p53_BLA_p3_viability: Viability Assessment in the Tox21 HCT-116 p53 Agonism Beta-lactamase Assay, Phase 3 (AID 2283593);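 note: cells exposed to compound for 16 h before reading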
Outline: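 Cellular ATP was quantified by CellTiter-Glo luminescence, read after 30 min at room temperature. Beforehand, HCT116 cells (4000/well) received compound 5 h post-seeding, 217-fold diluted from DMSO, then incubated 16 h at 37C.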

[3] = biological target: Cellular tumor antigen p53 (Homo sapiens) (UniProt P04637); assay: TOX21_p53_BLA_p3_ratio: Tox21 HCT-116 p53 Agonism Beta-lactamase Assay, Ratio, Phase 3 (AID 2283596)
Outline: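 Cells were seeded at 4000/well, rested 5 h at 37C, then dosed with DMSO compound solutions (217-fold dilution) for 16 h. CCF4-AM substrate was loaded for 2 h at room temperature, and the 460/530 nm emission ratio was fitted for gain of signal versus DMSO.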

[4] = biological target: Cellular tumor antigen p53 (Homo sapiens) (UniProt P04637); assay: TOX21_p53_BLA_p5_ratio: Tox21 HCT-116 p53 Agonism Beta-lactamase Assay, Ratio, Phase 5 (AID 2283599)
Outline: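 Beta-lactamase reporter ratio (blue 460 nm over green 530 nm, 405 nm excitation) after 2 h CCF4-AM loading, in HCT-116 cells exposed 16 h at 37 C to compounds pinned at 217-fold dilution. Increases relative to DMSO baseline scored.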

[5] = TOX21_p53_BLA_p5_viability: Viability Assessment in the Tox21 HCT-116 p53 Agonism Beta-lactamase Assay, Phase 5 (AID 2283600)
Outline: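 Here cell health was gauged by ATP levels in wells holding 4000 cells, each treated 16 h with DMSO-delivered compounds at 217-fold dilution; reduced luminescence marked toxicity.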

[6] = biological target: Cellular tumor antigen p53 (Homo sapiens) (UniProt P04637); assay: TOX21_p53_BLA_p4_ratio: Tox21 HCT-116 p53 Agonism Beta-lactamase Assay, Ratio, Phase 4 (AID 2283601)
Outline: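 Signal is the blue/green (460nm/530nm) ratio of cleaved versus uncleaved CCF4-AM substrate, read after 2 h substrate loading. Cells were HCT116 carrying the p53-responsive beta-lactamase reporter, dosed 16 h at 37C, 5% CO2; CellTiter-Glo measured in parallel.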

Measured: outcome

CC(C)(C)NCC(O)c1ccc(O)c(CO)n1 (stereo not drawn)
inactive: [1] | [2] | [3] | [4] | [5] | [6]

C=CCn1c(=O)n([C@@H]2O[C@H](CO)[C@@H](O)[C@H]2O)c2nc(N)[nH]c(=O)c21
inactive: [1] | [2] | [3] | [6]

CC(C)NCC(O)COc1cccc2[nH]ccc12 (stereo not drawn)
inactive: [1] | [2] | [3] | [4] | [6]

C[C@H](CCCC(C)(C)O)[C@H]1CC[C@H]2[C@@H]3CC=C4C[C@@H](O)CC[C@]4(C)[C@H]3CC[C@]12C
inactive: [1] | [2] | [3] | [6]

CO/N=C(\C(=O)N[C@@H]1C(=O)N2C(C(=O)O)=C(CSc3cnns3)CS[C@H]12)c1csc(N)n1
inactive: [1] | [2] | [3] | [4] | [6]

Nc1nnc(-c2cccc(Cl)c2Cl)c(N)n1
inactive: [1] | [2] | [3] | [6]

O=c1[nH]c(=O)n([C@H]2C[C@H](O)[C@@H](CO)O2)cc1/C=C/Br
inactive: [1] | [2] | [3] | [5] | [6]

c1csc(SSc2cccs2)c1
inactive: [1] | [2] | [3] | [4] | [6]

CCCCC(C)(O)C/C=C/[C@H]1[C@H](O)CC(=O)[C@@H]1CCCCCCC(=O)OC (stereo partly drawn)
inactive: [1] | [2] | [3] | [4] | [6]

CC(C)(C)C(=O)OCOC(=O)[C@@H]1N2C(=O)[C@@H](NC(=O)[C@H](N)c3ccccc3)[C@H]2SC1(C)C
inactive: [1] | [2] | [3] | [4] | [6]

CCCCCCCCCCCCCCCCCCO
inactive: [1] | [2] | [3] | [4] | [6]

C[C@]1(Cn2ccnn2)[C@H](C(=O)O)N2C(=O)C[C@H]2S1(=O)=O
inactive: [1] | [2] | [3] | [4] | [6]

NC(N)=NCC1COC2(CCCCC2)O1 (stereo not drawn)
inactive: [1] | [2] | [3] | [5] | [6]

N=c1nc(N2CCCCC2)cc(N)n1O
inactive: [1] | [2] | [3] | [4] | [6]

CCC(c1ccccc1)c1noc(CCN(CC)CC)n1 (stereo not drawn)
inactive: [1] | [2] | [3] | [4] | [6]

CC(=O)N(CC(O)CN(C(C)=O)c1c(I)c(C(=O)NCC(O)CO)c(I)c(C(=O)NCC(O)CO)c1I)c1c(I)c(C(=O)NCC(O)CO)c(I)c(C(=O)NCC(O)CO)c1I (stereo not drawn)
inactive: [1] | [2] | [3] | [4] | [6]
